# Data taken from ChEMBL document CHEMBL3988442, “University of Dundee, Small-Polar-MMV Screening Library” (2021).
# The campaign covered roughly 48,000 compounds. About 13,000 (27%) showed an effect of 50% or more. The list shows a part of the results.
# Test system: Wolbachia pipientis
# Test: Anti-Wolbachia Cell-Based Screen
# Format: functional
# Set-up: scale not given: in the data most compounds retested in dose-response had high values
# Details: 5 µM
row,Structure (SMILES),Percent Effect [%]
1,Cc1csc(C2CCCCN2C(=O)c2cn[nH]c2C)n1 (stereo not given),83.45
2,CCOCCOc1ccc(S(=O)(=O)N2CCc3c(nc[nH]c3=O)C2)cc1,99.77
3,C[C@@H](NC(=O)c1cccnc1)c1onc(-c2ccccc2)c1C(=O)O,-0.5339
4,Cn1cc(CN2CCC3(CCC(C(=O)NCC4CC4)C3)CC2)cn1.O=C(O)C(F)(F)F (stereo not given),38.61
5,CC(CNC(=O)c1nnn(-c2ccccc2)c1C(F)(F)F)N(C)C (stereo not given),5.891
6,Cc1cc(C(=O)N2CC[C@H]3[C@@H]2CCC(=O)N3c2ccccc2)no1,-22.73
7,Cc1c(CN2CCCC(C(=O)CCc3ccccc3)C2)cc(C#N)n1C (stereo not given),16.56
8,O=C1CN(C(=O)C2CCCOC2)CCN1Cc1ccc(Cl)cc1 (stereo not given),-1.465
9,Cc1nc(C)c(CC(=O)NCc2ccc(F)cc2F)s1,12.14
10,CN(CC(F)(F)F)C(=O)c1ccc(F)c(NS(C)(=O)=O)c1,-3.424
11,CCC(C)CS(=O)(=O)NC(=O)C1CC1 (stereo not given),-14.71
12,CNc1cc(CNC(=O)c2cccnc2)nc(-c2ccncc2)n1,94.55
13,CNC(=O)C1Cn2ccnc2C2(CCN(c3ccc(C)nn3)CC2)O1 (stereo not given),1.376
14,COCC(=O)N1CCN(C(=O)CCc2ccsc2)CC1,-13.91
15,Cc1cc(NCC2CCCO2)cc(=O)n1C (stereo not given),135.4
16,Cc1nc(CN2C[C@@H]3CN(C(=O)C4(C#N)CC4)C[C@@H]3C2=O)cs1.O=C(O)C(F)(F)F,-7.986
17,CS(=O)(=O)N1CCN(Cc2ccc(F)cc2Br)CC1,0.07282
18,COc1cc(OC)nc(N2CCC3(CC2)OCCCC3O)n1 (stereo not given),-8.22
19,CCc1cnc(N)nc1NCCc1ccc(OC)cc1OC,-3.798
20,CCS(=O)(=O)N1C[C@H](c2nc(C)no2)C[C@H]2OCC[C@H]21,131.3
21,COc1ccccc1-n1nc(CC(C)C)nc1CSc1nnc(N)s1,106.5
22,CCCOC1CCCN(Cc2nc(-c3cccs3)oc2C)C1 (stereo not given),5.158

row,Structure (SMILES),Percent Effect [%]
1,NC(=O)C1CCCN1CCCc1ccc(C(F)(F)F)cc1 (stereo not given),-6.15
2,O=C(Cc1ccsc1)N1CCC(c2n[nH]c3nccnc23)CC1,72.86
3,CN(C)c1ncccc1CNS(=O)(=O)c1cc(F)cc(F)c1,128.3
4,Cc1cccc(-c2ccc(C(=O)NCCN(C)C3CC3)c(=O)[nH]2)c1,-2.901
5,Cc1ccoc1C(=O)N1C[C@H]2CCC[C@@]2(COCc2ccncc2)C1.O=C(O)C(F)(F)F,6.221
6,Cc1cccc(COC[C@@H]2CC[C@H]3[C@H](CCN3C(=O)CC3CC3)O2)n1.O=C(O)C(F)(F)F,-1.291
7,O=C(c1ccco1)N1CCC(n2nc(-c3cccs3)ccc2=O)CC1,64.54
8,COc1ccc(C(CC(=O)NCc2n[nH]c(N)n2)c2ccccc2)cc1 (stereo not given),-21.33
9,CC1=Nc2c(c(=O)[nH]n2C2CCOCC2)C(c2cccc(Br)c2)S1 (stereo not given),2.755
10,CNCC(=O)N1CCC(c2cccc(Oc3ccccc3)n2)CC1,178.2
11,CCCc1nc(C)c(C(=O)NCCN2CCOCC2)s1,118.3
12,O=S(=O)(C1CC1)N1CCC2(CC1)CC(Oc1ccccn1)CO2 (stereo not given),-5.73
13,CN(C)CC(=O)N1C[C@H]2CCC[C@@]2(COc2ccccn2)C1.O=C(O)C(F)(F)F,-2.413
14,O=C(Cc1ccc(F)cc1)NCCc1ccoc1,13.31
15,Cc1ccccc1NS(=O)(=O)c1ccc(C(=O)O)cc1F,0.9629
16,O=C1NC(c2ccccc2)=N[C@@]12CC[C@@H]1CN(CC3CCOCC3)C[C@@H]12,10.45
17,O=C(CC1CCN(CCN2CCCCC2)CC1)N1CCOCC1,-17.01
18,Nc1nc(C2CCN(C(=O)c3cnccn3)CC2)cs1,113.4
19,N#Cc1ccccc1OCCN1CCC(N2CCNC2=O)CC1,-2.122
20,CCOc1cccc(NC(=O)c2cc(C)on2)n1,91.67
21,O=C(NCC1CC1)[C@@H]1C[C@@H]2CCN(Cc3ccccc3)C[C@H]2O1,100.1
22,COCCOCCNS(=O)(=O)C1CS(=O)(=O)c2ccccc21 (stereo not given),2.377

row,Structure (SMILES),Percent Effect [%]
1,Cc1ccc(C)c2c(O)cc(CN3CCC(=O)NCC3C)nc12 (stereo not given),-0.2793
2,CCN(C(c1cccnc1)c1cc(C)cc(C)c1)S(C)(=O)=O (stereo not given),1.72
3,Cc1noc(C)c1CS(=O)(=O)CC(=O)NCCc1ccccc1,-9.569
4,CC(C)C1=NOC2(CCN(Cc3c[nH]c4ccccc34)CC2)C1,126.9
5,COCCCNC(=O)Nc1cc(-c2ccccc2C)nn1CCO,-5.534
6,CC(C)n1cc(CN2CCCN(C(=O)CC3CCCO3)CC2)cn1 (stereo not given),115.9
7,CCNC(=O)C1CCN(Cc2csc(-c3ccc(C)o3)n2)CC1,8.641
8,CNc1cncc(C2CCCN2Cc2c[nH]cn2)n1 (stereo not given),-2.81
9,CCS(=O)(=O)N1CCCn2nnc(Cn3cccc3)c2C1,97.66
10,CS(=O)(=O)NC1CCN(Cc2coc(-c3ccccc3)n2)CC1,-0.3699
11,Cc1nc2cc(C(=O)N(CCN(C)C)CCN(C)C)ccc2n1C,-1.95
12,CC(C)(C)NS(=O)(=O)c1cc(NC(=O)C2CC2)ccc1F,-6.714
13,CCn1cc2c(n1)CN(S(=O)(=O)c1cn(C)cn1)CC2COC.O=C(O)C(F)(F)F (stereo not given),-7.552
14,Cc1cccc(C)c1OC1CN(Cc2cnn(C)c2)C1,-10.44
15,CNC(=O)C1CN(Cc2ccc(C#N)cc2F)c2ccccc2O1 (stereo not given),-15.36
16,CC(C)S(=O)(=O)CC(=O)N(Cc1ccsc1)c1ccccc1,-3.342
17,Cc1cnn(CCC(=O)NC2CCc3nc(C)cn3C2)c1 (stereo not given),105.9
18,O=C(CN1CCc2cncnc2C1)NC(C1CC1)C1CC1,0.03163
19,CC(Cn1ccnc1)NS(=O)(=O)c1ccc(F)c(Cl)c1 (stereo not given),-9.501
20,Cc1ccc(N2CC[C@H](OCC3CC3)[C@@H]2Cc2cccnc2)nn1.O=C(O)C(F)(F)F,91.78
21,Cc1ccc(CNC(=O)NCC(=O)NC(C)(C)C)c(N2CCCC2)c1,2.082
